Laboratory results from PubChem BioAssay (NCI).
This is part of a sample that, as a whole, favours compounds with a hit. Of some 83,000 tested, about 20% had one in any assay.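 Note: values are percent growth. 100 is the growth of untreated cells, values between 100 and 0 indicate rising inhibition; between -100 and 0 indicates cell death.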 A number with no mark means an inactive call. Active and inactive are the calls of the source. The calls were made as follows: active = growth percent below 10; inactive = the rest.

Experiments:
Experiment in all cases: NCI-60 one-dose screen, 48 h (100 = growth as untreated, 0 = no growth, -100 = all killed)
Details in all cases: 10 µM unless noted
HCT-15 colon = test system: HCT-15 colon
HT29 colon = test system: HT29 colon
SNB-75 CNS = test system: SNB-75 CNS
SNB-19 CNS = test system: SNB-19 CNS
U251 CNS = test system: U251 CNS
PC-3 prostate = test system: PC-3 prostate
SK-MEL-5 melanoma = test system: SK-MEL-5 melanoma
UACC-62 melanoma = test system: UACC-62 melanoma
LOX IMVI melanoma = test system: LOX IMVI melanoma
SK-MEL-28 melanoma = test system: SK-MEL-28 melanoma
EKVX NSCLC = test system: EKVX NSCLC
SN12C renal = test system: SN12C renal
UO-31 renal = test system: UO-31 renal
TK-10 renal = test system: TK-10 renal
ACHN renal = test system: ACHN renal
CAKI-1 renal = test system: CAKI-1 renal
A498 renal = test system: A498 renal
CCRF-CEM leukemia = test system: CCRF-CEM leukemia
MOLT-4 leukemia = test system: MOLT-4 leukemia

Compound | growth (HCT-15 colon) | growth (HT29 colon) | growth (SNB-75 CNS) | growth (SNB-19 CNS) | growth (U251 CNS) | growth (PC-3 prostate) | growth (SK-MEL-5 melanoma) | growth (UACC-62 melanoma) | growth (LOX IMVI melanoma) | growth (SK-MEL-28 melanoma) | growth (EKVX NSCLC) | growth (SN12C renal) | growth (UO-31 renal) | growth (TK-10 renal) | growth (ACHN renal) | growth (CAKI-1 renal) | growth (A498 renal) | growth (CCRF-CEM leukemia) | growth (MOLT-4 leukemia)
C=CC(=O)N1CCC[C@@H](n2nc(-c3ccc(Oc4ccccc4)cc3)c3c(N)ncnc32)C1 | 72.6% | 30.1% | 19.6% | 49.8% | 48.1% | 57.2% | 56.1% | 20.6% | 24.3% | 79.2% | 52.8% | 27.2% | 6.16% (active) | -8.56% (active) | 23.5% | 32.9% | -17.1% (active) | 54.8% | 25.3%
O=C(/C=C/c1ccc2c(c1)OCO2)c1c(O)c2ccccc2oc1=O | 97.1% | 96.6% | 87.7% | 115% | 101% | 95.9% | 111% | 96.7% | 94.6% | 112% | 108% | 106% | 90.1% | 113% | 102% | 95% | 107% | 103% | 77.6%
CN1CCN(CCOc2cc(OC3CCOCC3)c3c(Nc4c(Cl)ccc5c4OCO5)ncnc3c2)CC1 | 54.6% | 7.45% (active) | -17.7% (active) | 54.6% | 67.3% | 71% | 87.4% | 99.6% | 15.5% | 104% | 43.8% | 46.1% | 17.7% | 5.06% (active) | 12.5% | 21.7% | 49.4% | 84.3% | 56.2%
O=C(c1ccc(F)c(F)c1Nc1ccc(I)cc1F)N1CC(O)([C@@H]2CCCCN2)C1 | 25.6% | -18.5% (active) | 21.7% | 36.4% | 15.3% | 38.6% | -92.9% (active) | -5.75% (active) | -84.1% (active) | -1.76% (active) | 24.4% | 34% | -9.6% (active) | 11.6% | 18.2% | 21.9% | -71.2% (active) | 39.7% | 4.19% (active)
O=C(Nc1cccc([N+](=O)[O-])c1)c1ccc(Cl)c(Cl)c1 | 93.2% | 78.3% | -2.87% (active) | 53.5% | 62.4% | 60.7% | 89.4% | 74.4% | 63.6% | 53.5% | 66.4% | 67.9% | 95.4% | 49.9% | 49.8% | 86.4% | 79.9% | 82.7% | 85.9%
Cc1cc(Nc2cc(N3CCN(C)CC3)nc(/C=C/c3ccccc3)n2)n[nH]1 | 13.4% | -34.3% (active) | -97.1% (active) | 14% | -29.9% (active) | 16.5% | -88.7% (active) | -69.9% (active) | -92.6% (active) | -65.4% (active) | 36.1% | 11.7% | -53.8% (active) | -0.298% (active) | 0.23% (active) | -45.3% (active) | -86.7% (active) | 13.8% | -5.35% (active)
O=C(O)C1(Cc2cccc(Nc3nccs3)n2)CCC(Oc2cccc(Cl)c2F)CC1 (centres undefined) | 70.7% | 62.8% | 95.5% | 75.4% | 60.8% | 71.3% | 70.3% | 61.8% | 74.6% | 88.4% | 90.9% | 73.4% | 73.5% | 63.8% | 68.4% | 66.9% | 72% | 62.6% | 67.4%
Cc1cc(C(O)CN(C)C)cc2c1ccc1cc(C(C)C)ccc12 (centres undefined) | -38.7% (active) | -65.1% (active) | -63.5% (active) | 59% | -48.8% (active) | 48.6% | -93.1% (active) | -81.2% (active) | -100% (active) | -100% (active) | 84.5% | 62.6% | 26.4% | -62.1% (active) | -28.6% (active) | 8.02% (active) | 76.8% | 3.14% (active) | -29.5% (active)
Cc1ccc(NC(=O)Nc2ccc(Nc3ncnc4sc5c(c34)CCOC5)cc2)cc1Cl | 106% | 81.2% | 69.8% | 103% | 87.7% | 81.2% | 95% | 95.4% | 97.3% | 111% | 110% | 102% | 78.6% | 103% | 94.6% | 91.7% | 90.4% | 90.3% | 88.9%
COc1ccc(/C(C)=C(\c2ccc(Cl)cc2)c2ccc(OCCN3CCCCCC3)cc2)cc1 | 26.6% | 8.63% (active) | 74.4% | 64.7% | 42.3% | 45.3% | 48.3% | 67.8% | 35.8% | 71.6% | 56.7% | 55.3% | 46% | 73.8% | 67.3% | 66.6% | 78.4% | 43.9% | 40.2%
CN(C)CCn1c(=O)c2c3cc4c(cc3n(CCN(C)C)c2c2ccc(Cl)cc21)OCO4 | 43.3% | 25.1% | 70.8% | 34.3% | 44.6% | 36.2% | 52.8% | 76.9% | -88.2% (active) | 87% | 74% | 31.7% | 57.8% | 103% | 26.3% | 42.4% | 67.1% | 14.4% | 3.05% (active)
C[C@H]1Oc2cc(cnc2N)-c2c(nn(C)c2C#N)CN(C)C(=O)c2ccc(F)cc21 | 96.7% | 33% | 83.8% | 110% | 96.6% | 81.7% | 99.3% | 70.9% | 74.2% | 87.4% | 82.5% | 94.6% | 84.3% | 74% | 86% | 73% | 109% | 93.8% | 70.5%
N#Cc1c(C(F)(F)F)cc(Nc2ccc3nc(NCCN4CCCC4)oc3c2)n2c1nc1ccccc12 | 56.6% | 5.45% (active) | 82.6% | 85.2% | 89% | 52.1% | 69.8% | 78.1% | 62.3% | 72.8% | 73.6% | 55.6% | 66.6% | 79.5% | 83% | 74.1% | 52.8% | 11% | 56.7%
CN1CCN(c2ccc(C(=O)Nc3n[nH]c4ccc(Cc5cc(F)cc(F)c5)cc34)c(NC3CCOCC3)c2)CC1 | -65.7% (active) | -56.8% (active) | -93.2% (active) | -50.3% (active) | -83.7% (active) | -12.3% (active) | -96.5% (active) | -78.4% (active) | -89.7% (active) | -87% (active) | 8.7% (active) | -6.17% (active) | -90.7% (active) | -5.76% (active) | -7.72% (active) | -80.7% (active) | -54.8% (active) | 1.8% (active) | -20.4% (active)
COc1cc2cc(NCc3ccc(Cl)cc3)nc(C)c2cc1OC | 47% | 10% | 96.3% | 42.6% | 30.9% | 37.9% | 31.3% | 8.46% (active) | 5.76% (active) | 29.9% | 64.9% | 42% | 41.4% | 44.9% | 54.8% | 59.8% | 26% | 27.9% | 27.6%
Cc1cc(O)cc(-c2c(-c3ccnc(-c4cccnc4)c3)cnn2C)c1 | 74% | 60.7% | 16.4% | 96.4% | 69.3% | 47.8% | 56.5% | 62.1% | 61.5% | 60.8% | 89.5% | 58.9% | 36.1% | 51% | 39.5% | 42.3% | 5.82% (active) | 61.7% | 54.8%
